# DRD3 antagonist: qHTS of D3 Dopamine Receptor Antagonist: qHTS; AID 652054, 2013; D(3) dopamine receptor (Homo sapiens), P35462; D3R cells, DiscoveRx beta-arrestin luminescence, antagonist mode; hits give low values; actives 2.5% (n = 360,000); max response, negative = inhibition, %; in the data active means max response below about -50%; inconclusive means no clear call, values can overlap the other calls; further: on the % scale 0 is the no-effect control and ±100 the full control effect
#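 Cells expressing the human receptor were seeded at 1500 cells/well, incubated overnight at 37 degrees C in 5% CO2, then exposed to library compounds with dopamine controls for 90 minutes at 37 degrees C before luminescent detection.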
# B2AR arrestin: qHTS assay of beta-arrestin-biased ligands of beta2-adrenergic receptor; Potency, µM (highest dose often 46.1 µM), for the others: top-dose activation, usual class: activators; beta-arrestin recruitment to beta2AR, cell-based reporter; AID 492947, 2010; Beta-2 adrenergic receptor (Homo sapiens), P07550; actives 0.02% (n = 330,000); active means well fitted activation curve with a large enough effect; inconclusive means small, poorly fitted or top-dose-only effect;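 further: potency means the concentration at half of the fitted maximal effect; 0% = DMSO controls and full agonism = EC100 isoproterenol or metaproterenol; nearly all actives have a fitted effect of over 65% in size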
# Target sequence (P07550 whole entry, looked up): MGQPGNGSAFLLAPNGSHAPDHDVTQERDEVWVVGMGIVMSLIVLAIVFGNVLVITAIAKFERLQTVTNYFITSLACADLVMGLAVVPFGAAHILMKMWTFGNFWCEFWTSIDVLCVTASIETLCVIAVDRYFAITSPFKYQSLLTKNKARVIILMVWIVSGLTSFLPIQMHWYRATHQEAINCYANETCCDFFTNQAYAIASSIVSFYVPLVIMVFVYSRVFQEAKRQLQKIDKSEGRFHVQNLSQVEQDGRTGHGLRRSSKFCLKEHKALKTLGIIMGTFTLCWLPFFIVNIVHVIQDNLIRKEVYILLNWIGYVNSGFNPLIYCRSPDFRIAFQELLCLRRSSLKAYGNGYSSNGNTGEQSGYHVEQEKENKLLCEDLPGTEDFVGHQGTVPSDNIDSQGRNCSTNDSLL
# D3 ag: qHTS of D3 Dopamine Receptor Agonist: qHTS; actives 0.58% (n = 410,000); D3R DiscoveRx beta-arrestin cells, luminescence, 90 min; D(3) dopamine receptor (Homo sapiens), P35462; max activation, %; AID 652048, 2013; in the data active means max activation above about 30%; further: 0% is about no effect
#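 Cells at 1500/well, incubated overnight, then treated with pinned compounds (dopamine as control) for 90 min at 37 degrees C. DiscoveRx reagent added for 30 - 60 minutes at room temperature; luminescence read.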
# Giardia kill: Small Molecules that selectively kill Giardia lamblia: qHTS; activity change, % at 7.66 µM, hits read low; Giardia lamblia trophozoite viability; actives 0.15% (n = 340,000); in the data active means activity change below about -80%; inconclusive means between about -30% and that limit;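 further: parasites exposed to compound for two days anaerobically before the ATP read; on the % scale 0 is the no-effect control and ±100 the full control effect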
#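 ATP-content bioluminescence gauges trophozoite survival. Cells (100/well) receive compound and incubate anaerobically for 48 hrs at 37 deg C; detection reagent follows for 15-30 min at room temperature.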
# Numbers without * were called inactive; ? = inconclusive; · = not tested or not shown. Hits are enriched below; roughly 2.8% of the tested compounds scored in any of these assays.
SMILES,DRD3 antagonist,B2AR arrestin,D3 ag,Giardia kill
NC(=O)CC(NC(=O)Cc1ccc(Br)cc1)c1ccc(NCC2CC2)c([N+](=O)[O-])c1 (stereo not drawn),?,0%,-5,-6
CC(C)NC(=S)N/N=C/c1ccccc1[N+](=O)[O-],-5,1%,1,11
COc1ccccc1NC(=O)CN1C(=O)c2cccc3cccc1c23,·,·,-7,·
Cc1cc2ccccc2n1CCNC(=O)C(C)Oc1ccccc1 (stereo not drawn),-60*,-1%,-18,4
N#C/C(=C(/O)COC(=O)c1ccc2c(c1)OCCO2)c1nc2ccccc2[nH]1,-62*,-2%,-2,18
COc1cc(C(C)=O)ccc1OCC(O)CN1CCN(c2ccc(C)c(C)c2)CC1 (stereo not drawn),-52*,0%,-8,8
CCn1c(=O)c([N+](=O)[O-])c(Cl)c2ccccc21,-115*,11%,-23,1
COc1ccc(NC(=O)c2coc3ccccc23)cc1OC,-67*,0%,-13,-7
Clc1cccc(OCCCCCN2CCOCC2)c1,?,0%,-18,-17
CCCc1nc2c(s1)CCc1onc(-c3ccc(Br)cc3)c1-2,15,·,43*,-1
COc1ccccc1CNC(=O)c1cnc2sc(N3CCCCC3)nn2c1=O,·,·,10,·
C=C(CN(C)C)C(=O)c1ccc(C)cc1C,-88*,·,-12,-3
C=CCNCCCCOc1cccc(Br)c1,-62*,0%,-17,7
CCn1nc(C)c(CCN(C)C(=O)Nc2cccc(Cl)c2C)c1C,·,·,0,·
OC(COc1c(Cl)cc(Cl)cc1Cl)CN1CCCCC1 (stereo not drawn),-63*,0%,-22,1
COc1ccc(Cn2c(CCC(=O)NCc3ccc(Cl)cc3)nc3cccnc32)cc1,·,·,3,·
O=C(Nc1cccc2ncccc12)c1ccc([N+](=O)[O-])o1,-4,-1%,-7,-80*
Fc1ccc(CNn2cnnc2SCc2ccc(F)cc2)cc1,-9,0%,41*,4
Cc1ccc(NC(=O)CN(C)C(=O)c2ccc(Cl)nc2)cc1,-84*,0%,-16,-15
O=[N+]([O-])c1ccc(Nc2nc(Cl)nc(NCCO)n2)cc1,-12,0%,-8,8
N/C(=N\NC(=O)c1ccccc1)c1cc2ccccc2oc1=O,7,0%,3,-1
COc1ccc(N(CC(=O)Nc2cccc(Cl)c2C)S(=O)(=O)c2c(C)nn(C)c2C)cc1,·,·,2,·
CN(C)S(=O)(=O)c1cccc(NC(=O)CSc2ncnc3ccccc23)c1,0,0%,65*,50
COCCN1CCCC(CNCc2cn(C)nc2-c2ccc(Oc3ccccc3)cc2)C1 (stereo not drawn),-21,0%,-2,0
Cc1nn(S(=O)(=O)c2ccccc2)c(C)c1Sc1ccc([N+](=O)[O-])cc1,-80*,0%,-1,-2
SMILES,DRD3 antagonist,B2AR arrestin,D3 ag,Giardia kill
CC(C)Oc1cc(F)ccc1-c1cc(C(=O)NC2CCCCC2)[nH]n1,?,·,-15,·
Cc1ccc2c(c1)C(=O)CC1(CCCCCC1)O2,-115*,-2%,-73,-7
CNc1nc(-c2ccc(OC)cc2)c(-c2ccc(OC)cc2)s1,-7,0%,49*,9
COc1ccc(CN2C(=O)C(C)Nc3ncnc(N4CCN(c5ccccn5)CC4)c32)cc1 (stereo not drawn),-149*,0%,-58,19
COC(=O)c1c(-c2ccc(S(C)(=O)=O)cc2)sc2cc(OC)ccc12,67,0%,31*,25
COCc1c(C(=O)N2CCN(CCOc3ccccc3)CC2)oc2ccccc12,-7,0%,88*,-8
C/C(=N\Nc1nnc(C)c(=O)[nH]1)C(=O)O,-52*,0%,-42,-1
O=C(N[C@@H](Cc1ccc(O)cc1)C(=O)O)c1ccc(C(F)(F)F)cc1,0,0%,44*,13
Cc1ccc(-c2nc3ccccc3[nH]2)cc1NC(=O)COc1ccccc1[N+](=O)[O-],·,·,1,·
CCn1c2ccccc2c2cc(CNCCCN3CCOCC3)ccc21,-100*,-4%,-8,1
CC(=NNC(=S)N1CCCCC1)c1cccc(C)n1,-107*,·,2,-18
COc1ccc(-n2c(Cc3cccn3C)nnc2SCC(=O)Nc2ccccc2C)cc1,-7,5%,0,-19
O=C(O)CO.[NH2-].[NH2-].[Pt+2],·,·,7,·
Cc1cc(Nc2ccccc2F)n2nc(-c3ccccc3)nc2n1,·,·,5,·
Cc1ccc(C(=O)Nc2ccccc2C(=O)O)cc1S(=O)(=O)Nc1ccc(Br)cc1,77,·,34*,10
COCCN1CCN(Cc2nc(C3(c4ccc(C)cc4)CCCC3)no2)CC1,-54*,-1%,-15,-2
Cc1nc(SCC(=O)N2CCN(c3ccccc3)CC2)c2oc3ccccc3c2n1,118,0%,42*,-2
CC1CN(C(=O)COC(=O)c2nn(-c3ccccc3)c(=O)c3ccccc23)CC(C)O1 (stereo not drawn),5,0%,0,-10
CCCCNCCOCCOc1ccc(C)cc1[N+](=O)[O-],-53*,-1%,-5,0
Cc1ccc(-n2ncc(C(=O)NCc3ccco3)c2C2CCN(C(=O)OC(C)(C)C)CC2)c(C)c1,·,·,9,·
Cc1cccc(C)c1NC(=O)COC(=O)c1c2c(nc3ccccc13)/C(=C\c1ccc3c(c1)OCO3)CCC2,-58*,-3%,7,0
Oc1ccc(Br)cc1C1C=C(c2ccc3c(c2)OCO3)NC(c2ccc(F)c(Br)c2)N1 (stereo not drawn),·,·,·,-14
Nc1cc(=O)[nH]c(SCC(=O)N2CCN(S(=O)(=O)c3ccc4ccccc4c3)CC2)n1,3,0%,1,?
CCn1ccc2c(OCC(=O)Nc3ccc(C(C)=O)cc3)cccc2c1=O,·,·,1,·
C=CCN(CC=C)CCOc1ccc(C)cc1[N+](=O)[O-],-96*,0%,-9,8
SMILES,DRD3 antagonist,B2AR arrestin,D3 ag,Giardia kill
O=C(N[C@@H]1CCC(=O)N(CC[C@H](Sc2ccccc2)c2ccccc2)CC1)OCc1ccccc1,-92*,0%,-49,17
Cc1cccc(N2CCN(Cc3nnc(-c4cccc(Br)c4)o3)CC2)c1C,·,·,17,·
O=C(CN(C(=O)CCC(=O)Nc1ccccn1)c1ccc(F)cc1)NCc1ccc(F)cc1,-94*,-1%,-4,5
CC(C)NC(=O)c1ccc(CN2CCC(Cc3ccccc3)CC2)cc1,-80*,0%,-24,10
O=C(CN(C(=O)CCC(=O)Nc1ccccn1)c1cccc(F)c1)NCc1ccc2c(c1)OCO2,-8,0%,9,5
CCCCOc1ccc(C(=O)N(Cc2nc(-c3ccc(Cl)cc3)no2)C(C)C)cc1,·,·,13,·

# Source: PubChem (National Center for Advancing Translational Sciences (NCATS))
